In PubChem BioAssay (NCATS):
Results filed as inconclusive are left out. The source made the active and inactive calls. Calls come from the whole dose curve; as a rule, active = well fitted inhibition curve with a large enough effect; inconclusive = small, poorly fitted or top-dose-only effect; inactive = flat fitted curve, though single readings scatter.

How the values were obtained:
Experiment in all cases: qHTS profiling for inhibitors of Plasmodium falciparum proliferation (AID 504749); note: nearly all actives have a fitted effect of over 60% in size
C2A = conditions: P. falciparum in erythrocytes, SYBR Green DNA, 72 h; series mostly up to 28.7 µM
How it was run: (§1)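 Parasite proliferation within erythrocytes, 72 h exposure. Endpoint: SYBR Green I fluorescence after overnight lysis at room temperature. Controls: 0.29 uM artemisinin, DMSO.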

CP211 = conditions: P. falciparum in erythrocytes, SYBR Green DNA, 72 h; series mostly up to 28.7 µM
How it was run: as §1

CP217 = conditions: P. falciparum in erythrocytes, SYBR Green DNA, 72 h; series mostly up to 28.7 µM
How it was run: as §1

CP250 = conditions: P. falciparum in erythrocytes, SYBR Green DNA, 72 h; series mostly up to 12.8 µM
How it was run: as §1

CP252 = conditions: P. falciparum in erythrocytes, SYBR Green DNA, 72 h; series mostly up to 12.8 µM
How it was run: as §1

CP256 = conditions: P. falciparum in erythrocytes, SYBR Green DNA, 72 h; series mostly up to 28.7 µM
How it was run: as §1

CP262 = conditions: P. falciparum in erythrocytes, SYBR Green DNA, 72 h; series mostly up to 28.7 µM
How it was run: as §1

CP265 = conditions: P. falciparum in erythrocytes, SYBR Green DNA, 72 h; series mostly up to 12.8 µM
How it was run: as §1

CP266 = conditions: P. falciparum in erythrocytes, SYBR Green DNA, 72 h; series mostly up to 12.8 µM
How it was run: as §1

CP268 = conditions: P. falciparum in erythrocytes, SYBR Green DNA, 72 h; series mostly up to 28.7 µM
How it was run: as §1

CP269 = conditions: P. falciparum in erythrocytes, SYBR Green DNA, 72 h; series mostly up to 28.7 µM
How it was run: as §1

CP325 = conditions: P. falciparum in erythrocytes, SYBR Green DNA, 72 h; series mostly up to 28.7 µM
How it was run: as §1

CP329 = conditions: P. falciparum in erythrocytes, SYBR Green DNA, 72 h; series mostly up to 28.7 µM
How it was run: as §1

ECU = conditions: P. falciparum in erythrocytes, SYBR Green DNA, 72 h; series mostly up to 28.7 µM
How it was run: as §1

FAB9 = conditions: P. falciparum in erythrocytes, SYBR Green DNA, 72 h; series mostly up to 28.7 µM
How it was run: as §1

P93_24 = conditions: P. falciparum in erythrocytes, SYBR Green DNA, 72 h; series mostly up to 28.7 µM
How it was run: as §1

PAD = conditions: P. falciparum in erythrocytes, SYBR Green DNA, 72 h; series mostly up to 28.7 µM
How it was run: as §1

PC15 = conditions: P. falciparum in erythrocytes, SYBR Green DNA, 72 h; series mostly up to 28.7 µM
How it was run: as §1

PC26 = conditions: P. falciparum in erythrocytes, SYBR Green DNA, 72 h; series mostly up to 28.7 µM
How it was run: as §1

SC27B = conditions: P. falciparum in erythrocytes, SYBR Green DNA, 72 h; series mostly up to 28.7 µM
How it was run: as §1

Measured: Potency

C[C@]12CC[C@H]3[C@@H](CCC4=CC(=O)CC[C@@]43C)[C@@H]1CC[C@@H]2O
inactive: C2A | CP211 | CP217 | CP250 | CP252 | CP256 | CP262 | CP265 | CP266 | CP268 | CP269 | CP325 | CP329 | ECU | FAB9 | P93_24 | PAD | PC15 | PC26 | SC27B
